Consider eight compounds from PubChem BioAssay (NCI).

Common to all, as to experiment: NCI-60 one-dose screen, 48 h (100 = growth as untreated, 0 = no growth, -100 = all killed)
The test system of one experiment is HCT-15 colon. The settings on record: 10 µM.
In another experiment the test system is HT29 colon. The settings on record: 10 µM.
Another experiment concerns SNB-75 CNS. The settings on record: 10 µM.
A further experiment deals with SNB-19 CNS. The settings on record: 10 µM.
The next experiment deals with U251 CNS. To be noted: 10 µM.
For another experiment, the system named is PC-3 prostate. To be noted: 10 µM.
In another experiment the test system is SK-MEL-5 melanoma. The settings on record: 10 µM.
The test system of a further experiment is UACC-62 melanoma. The settings on record: 10 µM unless noted.
The next experiment deals with LOX IMVI melanoma. To be noted: 10 µM.
The next experiment relates to SK-MEL-28 melanoma. The settings on record: 10 µM.
The next experiment concerns SK-MEL-2 melanoma. To be noted: 10 µM.
The test system of a further experiment is SN12C renal. The settings on record: 10 µM.
A further experiment deals with UO-31 renal. The settings on record: 10 µM.
The subject of a further experiment is TK-10 renal. To be noted: 10 µM unless noted.
In another experiment the test system is ACHN renal. To be noted: 10 µM.
In the next experiment the test system is CAKI-1 renal. The settings on record: 10 µM.
The next experiment has as its system A498 renal. To be noted: 10 µM.
Another experiment concerns CCRF-CEM leukemia. The settings on record: 10 µM.
In a further experiment the test system is MOLT-4 leukemia. The settings on record: 10 µM.

About 83,000 compounds went through this panel and 20% of them were active in at least one assay; those are over-represented in the sample as a whole.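 Values shown are percent growth following 48 h exposure of cells in 96-well plates to a single concentration of compound; below 10 was considered active.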 Activity calls are given as the source filed them.

Take `O=C(O)COCC(=O)O`: the growth is 103% (inactive) in the experiment on HCT-15 colon; 105% (inactive) with HT29 colon; 81.4% (inactive) in the experiment on SNB-75 CNS; 108% (inactive) in the experiment with SNB-19 CNS; 94.7% (inactive) with U251 CNS; 97% (inactive) with PC-3 prostate. In addition, the growth is 102% (inactive) with SK-MEL-5 melanoma; 111% (inactive) in the experiment on UACC-62 melanoma; 101% (inactive) in the experiment with LOX IMVI melanoma; 98.3% (inactive) with SK-MEL-28 melanoma; 107% (inactive) in the experiment with SK-MEL-2 melanoma; 102% (inactive) in the experiment with SN12C renal. Further, the growth in the experiment on UO-31 renal was 91.4% (inactive); with TK-10 renal, 124% (inactive); in the experiment with ACHN renal, 103% (inactive); with CAKI-1 renal, 97.5% (inactive); in the experiment on A498 renal it was 110% (inactive); with CCRF-CEM leukemia it was 101% (inactive). Moreover, the growth in the experiment with MOLT-4 leukemia was 99.1% (inactive).

For `CCC/C=C(\C)C(C)(C#N)C(=O)OCC` (centres undefined), the growth in the experiment on HCT-15 colon is 113% (inactive); with HT29 colon it was 109% (inactive); in the experiment with SNB-75 CNS, 87.8% (inactive); with SNB-19 CNS it was 102% (inactive); in the experiment with U251 CNS, 102% (inactive); with PC-3 prostate it was 101% (inactive). In addition, the growth in the experiment with SK-MEL-5 melanoma is 103% (inactive); in the experiment with UACC-62 melanoma it was 102% (inactive); with LOX IMVI melanoma it was 99.9% (inactive); in the experiment with SK-MEL-28 melanoma, 109% (inactive); in the experiment with SK-MEL-2 melanoma, 105% (inactive); in the experiment on UO-31 renal, 100% (inactive). The growth with TK-10 renal is 108% (inactive); with ACHN renal it was 106% (inactive); in the experiment with CAKI-1 renal, 92.3% (inactive); in the experiment with A498 renal, 98.9% (inactive); with CCRF-CEM leukemia it was 90.4% (inactive); with MOLT-4 leukemia it was 104% (inactive).

`COc1cc(C2c3cc4c(cc3C3OC(=O)C2C3CO)OCO4)cc(OC)c1OC` (centres undefined): the growth is 3.35% (active) in the experiment on HCT-15 colon; -9.63% (active) in the experiment on HT29 colon; 53.4% (inactive) with SNB-75 CNS; 46.6% (inactive) in the experiment with SNB-19 CNS; 19.7% (inactive) in the experiment on U251 CNS; 19.2% (inactive) with PC-3 prostate. Further, the growth is -0.321% (active) in the experiment on SK-MEL-5 melanoma; 29.7% (inactive) in the experiment with UACC-62 melanoma; 7.4% (active) with LOX IMVI melanoma; 49.4% (inactive) in the experiment on SK-MEL-28 melanoma; 7.33% (active) in the experiment with SK-MEL-2 melanoma; 23.8% (inactive) in the experiment on SN12C renal. In addition, the growth in the experiment with UO-31 renal was 38.2% (inactive); with TK-10 renal, 49.6% (inactive); in the experiment on ACHN renal, 24.9% (inactive); in the experiment on CAKI-1 renal, 37.4% (inactive); in the experiment on A498 renal, -7.83% (active); in the experiment on CCRF-CEM leukemia, -7.15% (active). The growth in the experiment with MOLT-4 leukemia is -9.4% (active).

With `CC1CCCCN1C(=S)Nc1ccc(S(=O)(=O)N2CCCCC2)cc1` (centres undefined), the growth was 99.2% (inactive) in the experiment on HCT-15 colon; 94% (inactive) with HT29 colon; 129% (inactive) in the experiment on SNB-75 CNS; 109% (inactive) in the experiment on SNB-19 CNS; 95.7% (inactive) with U251 CNS; 83% (inactive) in the experiment on PC-3 prostate. For the same compound, the growth with SK-MEL-5 melanoma was 103% (inactive); in the experiment with UACC-62 melanoma, 95.6% (inactive); in the experiment with LOX IMVI melanoma, 105% (inactive); in the experiment with SK-MEL-28 melanoma, 98.6% (inactive); in the experiment on SK-MEL-2 melanoma, 107% (inactive); with SN12C renal, 109% (inactive). In addition, the growth in the experiment on UO-31 renal was 89.4% (inactive); in the experiment on TK-10 renal, 107% (inactive); in the experiment on ACHN renal it was 99.8% (inactive); in the experiment on CAKI-1 renal it was 75.8% (inactive); in the experiment on A498 renal it was 70.9% (inactive); in the experiment on CCRF-CEM leukemia, 75.9% (inactive). Further, in the experiment with MOLT-4 leukemia, the growth was 104% (inactive).

As for `CCCCCCCCCCC(C)Br` (centres undefined), the growth in the experiment with HCT-15 colon is 104% (inactive); in the experiment with HT29 colon it was 109% (inactive); with SNB-75 CNS it was 97% (inactive); in the experiment with SNB-19 CNS, 103% (inactive); in the experiment with U251 CNS, 103% (inactive); with PC-3 prostate, 101% (inactive). For the same compound, the growth in the experiment with SK-MEL-5 melanoma is 102% (inactive); in the experiment with UACC-62 melanoma it was 104% (inactive); in the experiment on LOX IMVI melanoma it was 94.3% (inactive); in the experiment on SK-MEL-28 melanoma, 112% (inactive); with SK-MEL-2 melanoma, 104% (inactive); in the experiment on SN12C renal, 103% (inactive). For the same compound, the growth was 91.9% (inactive) in the experiment with UO-31 renal; 107% (inactive) in the experiment on TK-10 renal; 102% (inactive) in the experiment with ACHN renal; 98.6% (inactive) in the experiment with CAKI-1 renal; 108% (inactive) in the experiment with A498 renal; 95.3% (inactive) with CCRF-CEM leukemia. Besides, in the experiment with MOLT-4 leukemia, the growth was 95.3% (inactive).

With `CC1NC(=O)NC1CCCCCC(=O)O` (centres undefined), the growth in the experiment with HCT-15 colon was 98.4% (inactive); in the experiment with HT29 colon it was 102% (inactive); in the experiment on SNB-75 CNS it was 94% (inactive); with SNB-19 CNS it was 99.8% (inactive); in the experiment on U251 CNS it was 94.5% (inactive); with PC-3 prostate, 86.4% (inactive). The growth in the experiment with SK-MEL-5 melanoma is 102% (inactive); with UACC-62 melanoma, 96.7% (inactive); in the experiment on LOX IMVI melanoma, 93.3% (inactive); with SK-MEL-28 melanoma, 115% (inactive); in the experiment with SK-MEL-2 melanoma it was 103% (inactive); in the experiment with SN12C renal, 105% (inactive). Moreover, the growth in the experiment on TK-10 renal was 100% (inactive); in the experiment with ACHN renal it was 101% (inactive); in the experiment with A498 renal, 87.8% (inactive); with CCRF-CEM leukemia, 2.23% (active); with MOLT-4 leukemia, 118% (inactive).

For `Cc1ccc(S(=O)(=O)O)c(C)c1`, the growth in the experiment with HCT-15 colon is 104% (inactive); with HT29 colon it was 103% (inactive); with SNB-75 CNS, 82.8% (inactive); in the experiment with SNB-19 CNS, 109% (inactive); in the experiment with U251 CNS, 97.1% (inactive); in the experiment on PC-3 prostate it was 99.1% (inactive). Besides, the growth was 105% (inactive) in the experiment on SK-MEL-5 melanoma; 120% (inactive) in the experiment on UACC-62 melanoma; 95.3% (inactive) with LOX IMVI melanoma; 106% (inactive) with SK-MEL-28 melanoma; 112% (inactive) with SK-MEL-2 melanoma; 103% (inactive) in the experiment with SN12C renal. The growth in the experiment with UO-31 renal is 73.6% (inactive); in the experiment with TK-10 renal, 101% (inactive); with ACHN renal it was 103% (inactive); with CAKI-1 renal, 96.3% (inactive); in the experiment with A498 renal, 94.1% (inactive); in the experiment with CCRF-CEM leukemia it was 100% (inactive). Besides, the growth in the experiment on MOLT-4 leukemia was 98.6% (inactive).

For `COC(=O)c1ccccc1N(C)C`, the growth in the experiment with HCT-15 colon is 103% (inactive); in the experiment with HT29 colon, 94.8% (inactive); in the experiment with SNB-75 CNS, 93.3% (inactive); in the experiment with SNB-19 CNS, 98.8% (inactive); in the experiment on U251 CNS, 112% (inactive); in the experiment with PC-3 prostate, 100% (inactive). The growth is 101% (inactive) in the experiment with SK-MEL-5 melanoma; 105% (inactive) in the experiment on UACC-62 melanoma; 94.5% (inactive) in the experiment with LOX IMVI melanoma; 103% (inactive) in the experiment with SK-MEL-28 melanoma; 99.4% (inactive) with SK-MEL-2 melanoma; 103% (inactive) with SN12C renal. Besides, the growth in the experiment on UO-31 renal was 87.5% (inactive); in the experiment with TK-10 renal, 94.8% (inactive); in the experiment with ACHN renal, 113% (inactive); in the experiment on CAKI-1 renal it was 96.2% (inactive); with A498 renal, 79.6% (inactive); in the experiment with CCRF-CEM leukemia, 95.5% (inactive). Further, the growth in the experiment on MOLT-4 leukemia is 90.1% (inactive).
